Screening data (PubChem BioAssay)
Pf growth 48h: inhibits P. falciparum growth in the first generation, 48 h | P. falciparum luciferase growth in erythrocytes, 48 h | Potency, µM (top dose mostly 28.7 µM), without a hit: at the top dose activity change, negative = inhibition, most hits filed as inhibitors | 310,000 tested, 5.9% active | AID 504832; also: potency is read from the fitted curve at half-maximal effect; % is scaled to controls: 0 for no effect and ±100 for the full control effect
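In quantitative HTS format, infected erythrocytes bearing luciferase-reporter parasites were treated for a single generation at 37 C. Luminescence after adding detection reagent served as the growth measure.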
Shiga inhibitor: inhibitors of Shiga toxin in Vero cells. Vero cells, Shiga toxin protein synthesis inhibition reporter. 290,000 tested, 9.2% active. inhibition, % at 38.7 µM; in the data active = inhibition mostly above about 28%, no sharp cut-off; inactive = mostly below about 43%; also: 0% is about no effect
NS1 function inh: inhibitors of influenza NS1 protein function; AID 2326; Potency, µM (top dose mostly 46.1 µM), inactives show at the top dose activity, positive = more growth; 270,000 tested, 0.4% active; calls by dose curve; also: potency is read from the fitted curve at half-maximal effect; actives are rising curves; nearly all actives have a fitted effect of over 50% in size
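Growth recovery, yeast-based: influenza A NS1 expressed in S. cerevisiae causes slow growth, and suppressors are detected by OD600. The parent strain without NS1 is used as positive control.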
Cycloheximide cs: affects cycloheximide protein synthesis inhibition readout, counter-screen. cell reporter, cycloheximide protein synthesis inhibition counterscreen. max response, %. 300,000 tested, 12% active; in the data active = max response mostly above about 13%, no sharp cut-off; inactive = mostly below about 14%; also: read at 38.3 µM for the half of the compounds with a filed dose; 0% is about no effect
FBPA Giardia inh: inhibitors of Giardia lamblia fructose-1,6-bisphosphate aldolase | A8B2U2 | purified Giardia FBPA | Potency, µM (doses to about 59.6 µM), inactives show at the highest dose activity, negative = inhibition, hits mostly inhibitors | 290,000 tested, 0.71% active | AID 2451; also: potency is read from the fitted curve at half-maximal effect; % is scaled to controls: 0 for no effect and ±100 for the full control effect; nearly all actives have a fitted effect of over 55% in size
Target sequence (A8B2U2 whole entry, looked up): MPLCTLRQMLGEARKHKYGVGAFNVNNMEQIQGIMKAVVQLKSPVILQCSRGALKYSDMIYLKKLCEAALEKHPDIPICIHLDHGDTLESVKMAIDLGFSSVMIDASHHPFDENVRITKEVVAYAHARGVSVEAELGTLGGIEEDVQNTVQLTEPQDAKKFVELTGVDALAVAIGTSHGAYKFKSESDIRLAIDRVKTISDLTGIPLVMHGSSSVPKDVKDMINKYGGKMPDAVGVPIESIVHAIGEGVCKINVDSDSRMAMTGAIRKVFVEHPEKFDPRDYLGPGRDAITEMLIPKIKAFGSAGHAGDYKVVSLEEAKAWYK
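Giardia FBPA (40 nM reagent) was preincubated 10 min at RT with compound (up to 57.5 uM final), then substrate plus GAPDH/TPI/NAD/arsenate coupling system with diaphorase/resazurin was added; resorufin fluorescence (525/598 nm) was read after 20 min.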
Pf growth 96h: P. falciparum growth inhibition at 96 hour, primary screen for plastid delayed-death inhibitors | P. falciparum luciferase reporter growth, 96 h | Potency, µM (series often up to 28.7 µM), inactives show at the top dose activity change, negative = inhibition, actives largely listed as inhibitors | 320,000 tested, 6.9% active; also: potency is read from the fitted curve at half-maximal effect; % is scaled to controls: 0 for no effect and ±100 for the full control effect
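Two parasite generations (96 h, 37 C, 5% CO2) of compound exposure in infected erythrocytes (0.05% parasitemia, 2% hematocrit). Luciferase-reporter P. falciparum; decreased luminescence indicates inhibited growth, aimed at apicoplast-acting delayed death.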
* = called active by the depositor; ? = inconclusive; . = not tested or not shown; + = active, no number. The list is not random: actives were taken first. Their share in the collection is about 21%. Unless noted, calls follow the shape of the dose curve; as a rule, active = well fitted curve in the direction sought with a large enough effect; inconclusive = small, poorly fitted or top-dose-only effect, or another doubt; inactive = no such curve, though single readings can be large; an effect the other way counts as inactive or inconclusive.

SMILES	Pf growth 48h	Shiga inhibitor	NS1 function inh	Cycloheximide cs	FBPA Giardia inh	Pf growth 96h
O=C(Cc1ccccc1)Nc1ccc(NC(=O)c2ccco2)cc1	30%	51*	-27%	18*	-4%	15%
C=CCC1(CC=C)CCCN1C(=O)c1cc(COc2ccccc2SC)on1	15µM*	-7	-30%	6	.	-12%
COc1ccc(OC)c(-n2c(=S)[nH]c3cc(C(=O)N(C)Cc4ccccc4)ccc3c2=O)c1	?	-10	.	-4	?	9.3µM*
CCCCc1cc(=O)oc2cc(OCC(=O)N(CC)CC)ccc12	?	-6	-16%	1	0%	.
COC(=O)c1cccc(NC(N)=S)c1	0%	31	7%	-2	-2%	-7%
COc1ccc(N(CC(=O)Nc2cc(OC)c(OC)cc2C(=O)O)S(=O)(=O)c2c(C)noc2C)cc1	-13%	1	17%	9	.	?
COc1cccc(-c2cc(C(=O)Nc3c(C)nn(Cc4ccccc4)c3C)no2)c1	?	9	-57%	7	-4%	?
O=C(c1cc(C(F)(F)F)cc(C(F)(F)F)c1)N1CCC[C@@]2(CCN(c3ccncc3)C2)C1	.	.	.	.	0%	.
O=C(OCc1ccc(Br)cc1)c1cccnc1Cl	34%	73	-8%	27*	.	28%
CCOC(=O)C1(CCCc2ccccc2)CCN(C(=O)CN2CCOC2=O)CC1	11%	9	-4%	8	2%	15µM*
O=c1oc(CCCO)cc2ccc(/C=C/c3cccc([N+](=O)[O-])c3)cc12	95%	.	.	.	.	21%
COc1ccc(S(=O)(=O)N2CCOCC2)cc1NC(=O)Cc1c(Cl)cccc1Cl	?	-6	4%	-4	-1%	8.3µM*
Cc1cccc2c(=O)c(-c3ccc(Cl)cc3)c(NC(=O)c3ccco3)oc12	22%	24*	1%	16*	-13%	1%
O=C(Nc1ccncc1)C1CCN(S(=O)(=O)c2ccccc2)CC1	?	.	.	.	.	-15%
O=C(O)C(=O)/C=C(\O)c1ccc(Br)cc1	.	.	0%	.	.	.
COc1cccc(NC(=O)C2C3CCC4C(CCC32)C4(Cl)Cl)c1 (stereo not given)	-24%	40	-5%	15*	-4%	-12%
CN(C)Cc1ccccc1-c1cncnc1NCc1ccccc1	.	.	.	.	-4%	.
O=C(Nc1ccc2oc(=O)ccc2c1)c1cc2ccccc2o1	155%	54*	25%	35*	-2%	?
COc1cc(/C=N/N2C(=O)CSC2=S)ccc1O	.	-8	5%	9	-24%	25%
COc1ccc(-n2nc(C(=O)NCC(=O)NC3CCCC(C)C3C)c3ccccc3c2=O)c(OC)c1 (stereo not given)	?	2	20%	-2	-14%	5.9µM*
O=C(O)CN1C(=O)CC(c2ccccc2)CC1=O	21%	-4	-4%	-2	8%	?
CC(=O)c1ccc(N2CCN(C(=O)C3CCCN3S(=O)(=O)c3cccc4nsnc34)CC2)cc1 (stereo not given)	?	19	13%	8	.	13µM*
C/C(=N\NC(=O)c1ccc(-n2cnnn2)cc1)c1ccc(Cl)cc1	-18%	.	.	.	.	-16%
COc1ccc2nc(SCC(=O)Nc3ccc4c(c3)OCCO4)[nH]c2c1	146%	80*	?	57*	-4%	?
Cc1n[nH]c(C)c1CCN(C)Cc1cn(C)nc1-c1ccc2c(c1)OCCO2	28%	-10	5%	-2	1%	1.3µM*
SMILES	Pf growth 48h	Shiga inhibitor	NS1 function inh	Cycloheximide cs	FBPA Giardia inh	Pf growth 96h
Cn1ccnc1SCC(=O)c1ccc(Br)cc1	58%	60*	-4%	38*	-9%	6%
O=C(/C=C/c1cccs1)NC1CCCC1	21%	48*	-10%	18	10%	34%
COc1ccc(/C=C/C(=O)c2ccoc2)cc1	18%	89*	-48%	42*	4%	42%
O=C(Nc1ccccc1-c1ccccc1)c1ccc(Br)o1	.	-16	-71%	3	5%	.
CCN1CCc2nc3ccccc3c(C(=O)Nc3ccc(C#N)cc3)c2C1	?	14	.	6	-1%	2.6µM*
C=CCn1c(SCC(=O)c2cc(C)n(CC3CCCO3)c2C)nnc1-c1ccccc1 (stereo not given)	?	23	0%	8	-9%	9.3µM*
CCCC(=O)C1C(=O)CC(CC(C)SCC)CC1=O (stereo not given)	.	-10	-91%	-4	1%	-36%
C/C(=N/NC(=O)c1cccs1)c1cccc(N)c1	45%	88*	1%	43*	-11%	?
O=C(c1ccco1)n1nc(-c2ccccc2)nc1SCc1ccccc1	42%	31	-4%	32	-4%	.
CC1CCCCC1NCC#CCOc1ccc(Cl)cc1 (stereo not given)	-23%	3	1%	16	?	7%
Cc1nnc(SCC(=O)Nc2c(Cl)cccc2Cl)n(N)c1=O	-20%	.	.	.	.	-3%
CC(C)c1ccc(NCCC(=O)c2cccs2)cc1	46%	140*	-28%	60*	-5%	22%
O=C(N/N=C/c1cc(Br)ccc1OC(=O)c1ccc(Br)cc1)c1ccncc1	1.7µM*	57	-1%	-2	.	15%
Oc1c(Cl)c(Cl)c(Cl)c(Cl)c1Cl	.	.	.	.	6%	.
N#CC1=C2SCN(c3ccccc3)CN2C(=O)CC1c1ccccc1Cl (stereo not given)	.	23	-26%	9	?	?
O=C(Nc1cccnc1)c1cccc([N+](=O)[O-])c1	-1%	13	-49%	-7	4%	56%
Cn1nnnc1NCc1ccccc1F	32%	.	21%	-3	14%	-9%
COc1ccc(-c2nn(-c3ccccc3)cc2/C=N/NC(=O)c2ccc(Br)o2)cc1	?	-3	-7%	3	-3%	?
Cc1ccc(NC(=O)c2scc3c2CCCC3)cc1	376%	73*	-34%	54*	-7%	?
NC(=S)N/N=C\c1ccc(-c2cccc(Cl)c2Cl)o1	.	29	1%	24	-10%	?
COc1ccc(OC)c(C(=O)NC(CC(N)=O)c2ccc(NC(C)C)c([N+](=O)[O-])c2)c1 (stereo not given)	-6%	1	10%	2	5%	0%
CC1CCCC(C)N1C(=O)CSc1nnc(COc2ccc(F)cc2)o1 (stereo not given)	-19%	15	-4%	-3	-2%	6%
COc1ccc(NC(=O)N2CC3(CCN(S(=O)(=O)c4ccccc4)CC3)C2)cc1	.	.	.	.	-6%	.
Cc1ccc(NC(=O)c2ccccc2Cl)c(Cl)c1	.	69*	-59%	42*	2%	82%
O=C(NCCC1CCCCN1S(=O)(=O)c1ccccc1)C(=O)NCc1ccc(F)cc1 (stereo not given)	10µM*	.	.	.	.	?
CCOC(=O)C1=C(C)N=c2s/c(=C\c3ccc(OC(C)=O)c(OCC)c3)c(=O)n2C1/C=C/c1ccccc1 (stereo not given)	10µM*	-6	?	-2	-1%	20%
CC(=O)OCC(=O)Nc1ccc(SC(F)F)cc1	15%	-6	1%	9	-2%	3%
COc1cc2ccccc2cc1C(=O)Nc1ccc(O)cc1	?	63*	-6%	44*	-11%	?
